Screens deposited in PubChem BioAssay by Corson Lab, School of Medicine, Indiana University.
Only a selection was taken, and hits are over-represented in it overall.
FECH inh: inhibitors of human ferrochelatase, primary screen, biochemical, purified FECH, Ni-mesoporphyrin absorbance. Ni-mesoporphyrin absorbance 550 nm. AID 1671448, 2021. Ferrochelatase, mitochondrial (Homo sapiens), P22830. 3.3% of 20,000 active. calls only at 10 µM (by protocol);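 active = enzyme reaction rate more than 3 SD below the solvent-only control wells on the same plate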;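 also: lower slope than DMSO wells means FECH inhibition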
Target sequence (P22830 whole entry, looked up): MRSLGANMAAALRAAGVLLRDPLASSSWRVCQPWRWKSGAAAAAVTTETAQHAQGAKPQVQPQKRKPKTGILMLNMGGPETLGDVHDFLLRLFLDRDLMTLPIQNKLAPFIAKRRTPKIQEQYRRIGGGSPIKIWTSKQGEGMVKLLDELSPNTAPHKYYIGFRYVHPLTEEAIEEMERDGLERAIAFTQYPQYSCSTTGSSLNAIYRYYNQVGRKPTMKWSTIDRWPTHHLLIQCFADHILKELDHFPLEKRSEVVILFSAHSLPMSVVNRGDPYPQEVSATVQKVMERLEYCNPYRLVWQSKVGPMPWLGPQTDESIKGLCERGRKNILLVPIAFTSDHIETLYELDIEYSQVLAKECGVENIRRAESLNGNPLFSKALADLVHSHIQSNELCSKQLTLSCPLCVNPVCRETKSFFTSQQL
An asterisk follows results filed as active; i = inactive; + = active, no number.

SMILES	FECH inh
CCc1c(C)nc2ncnn2c1Sc1ccc(NC(=O)Nc2ccccc2)cc1	i
CCc1cccc(NC(=O)C2CCN(c3ccc(-c4cccs4)nn3)CC2)c1	i
Cc1ccc2[nH]c3c(=O)n(CCC(=O)NCCc4ccc(S(N)(=O)=O)cc4)cnc3c2c1	i
C/C=C(\C)CN1CCC(OCc2cccnc2)CC1	i
Cc1cccc(-c2nc3nc(CN4CCCC4)cc(=O)n3[nH]2)c1	i
CCOC(=O)c1[nH]c2ccccc2c1CN1CCN(c2ncc(F)cn2)CC1	+
Cc1ccc(NC(=O)c2nc3ccccc3n(C)c2=O)c(C)c1	i
COCc1ncc(CN2CC[C@@H](c3ccc(F)cc3)[C@H](O)C2)cn1	i
COc1ccc(OC)c(CNC(=O)Cn2c(=O)c3cnc(-c4ccccc4)nc3n(C)c2=O)c1	i
Cc1nc(NC(=O)N2CCCC(C(C)(C)O)C2)nn1C (stereo not drawn)	i
CC(C)C(=O)Nc1nc2n(n1)C(c1c(F)cccc1Cl)C=C(c1ccccc1)N2 (stereo not drawn)	+
COC(=O)c1ccc(OC)c(CN2CCN(Cc3ccc(F)cc3Cl)S2(=O)=O)c1	i
CCC(=O)Nc1ccc(S(=O)(=O)NCCn2c(-c3ccc(C)cc3)nc3cccnc32)cc1	+
Cc1oc2ncnc(N3CCCCC3)c2c1C(=O)Nc1ccc(S(N)(=O)=O)cc1	i
CC(=O)c1cc(CN(Cc2ccccc2)Cc2nccs2)cs1	i
CCC(=O)Nc1nc2n(n1)C(c1ccc(Cl)cc1)C=C(c1ccccc1)N2 (stereo not drawn)	i
CCOc1ccc(N(Cc2nc3nc(C)cc(C)n3n2)C(=O)c2ccc(C)cc2)cc1	+
CCN(CC)S(=O)(=O)c1ccc2c(c1)nc(CN1CCN(S(=O)(=O)N(C)C)CC1)n2C	i
Cc1cc(N(C)C)nc(N2CCN(S(=O)(=O)c3ccccc3Cl)CC2)n1	i
O=C(c1cn(-c2ccccc2)nn1)N1CCCC1CCc1ccccc1 (stereo not drawn)	i
COc1cccc(Nc2cc(-n3nc(C)cc3C)ncn2)c1	i
CN(CCO)c1nc(Nc2ccc(Cl)cc2)c2cnn(-c3ccccc3)c2n1	+
CC(C)Cc1ccc(S(=O)(=O)NCc2nc3cccnc3n2Cc2ccc(F)cc2)cc1	i
Cc1cc(C)n2nc(CN(C(=O)c3ccc(F)cc3)c3ccc(Cl)cc3)nc2n1	i
CCc1nn(C)c(NC(=O)c2ccc(CN3CCNC(=O)C3C)cc2)c1CC (stereo not drawn)	i
SMILES	FECH inh
CC1=C(C(=O)Nc2ccccn2)C(c2cccc(Cl)c2Cl)n2ncnc2N1 (stereo not drawn)	i
Cc1ccc(CN2CCCN(CC(=O)Nc3ccc(C)c(C)c3)S2(=O)=O)cc1	i
COc1ccc(N2C(=O)CCS2(=O)=O)cc1S(=O)(=O)N1CCN(c2ccccc2F)CC1	i
C/C(=C\c1ccco1)CN1CCN(c2cc(C)nc(-c3cccnc3)n2)CC1	i
COc1cccc(N2C(=O)N(Cc3ccc(C(C)(C)C)cc3)c3ccccc3S2(=O)=O)c1	i
Cc1ccc(-n2ncc3c(-n4nc(C)cc4NC(=O)c4ccccc4C(F)(F)F)ncnc32)c(C)c1	i
CC(C)c1ccc2c(c1)-c1ccccc1S(=O)(=O)N2CC(=O)NCc1ccncc1	+
CCc1c(C)nc2ncnn2c1Sc1ccc(NC(=O)Nc2cccc(C)c2)cc1	i
Cc1nn(-c2cc(N3CCCC3)ncn2)c(C)c1CCC(=O)NC1CCCCCC1	i
CN1CC(=O)N(CC(=O)Nc2ccccc2)c2ccccc2C1=O	i
O=C(Nc1nc2n(n1)C(c1c(F)cccc1Cl)C=C(c1ccc(Cl)cc1)N2)c1cccnc1 (stereo not drawn)	+
O=C(NCCn1c(-c2ccncc2)nc2cccnc21)Nc1ccc(Br)cc1F	i
O=S1(=O)N(Cc2ccccc2Cl)CCCN1Cc1ccc(F)cc1Cl	+
Cc1cc(C)n(CC(C)Nc2ncc(C)c(N(C)C)n2)n1 (stereo not drawn)	i
Cc1ccc(NC(=O)Nc2c(C)nc3nc[nH]n3c2=O)cc1F	i
O=C(Nc1nc2n(n1)C(c1ccccc1)C=C(c1ccc(Cl)cc1)N2)c1ccccc1 (stereo not drawn)	i
Cc1ccccc1NCc1cc(=O)n2[nH]c(-c3ccccc3C)nc2n1	+
Cc1c(-c2nccn2Cc2cccnc2)oc2ccccc12	+
CCCc1cc(Sc2ccc(NC(=O)c3ccc(OC)c(OC)c3)cc2)n2ncnc2n1	i
COc1ccc(CNC(=O)CN2CCCN(Cc3cccc(Cl)c3)S2(=O)=O)cc1	i
CCC(CC)C(=O)Nc1cc(C)nn1-c1ncnc2c1cnn2-c1cccc(Cl)c1	+
Cn1nnnc1SCCNC(=O)c1cnn2ccn(C)c12	i
CC(C)c1ccc2c(c1)-c1ccccc1S(=O)(=O)N2CC(=O)Nc1cccc(F)c1	+
CNC(=O)c1ccc(Cn2c(=O)c3cc(OC)c(OC)cc3n(CC(N)=O)c2=O)cc1	i
Cc1cccc(C)c1NCc1cc(=O)n2[nH]c(NCc3ccc(F)cc3)nc2n1	i
SMILES	FECH inh
Cc1ccc2nc(CNc3nc(-c4ccccc4)nc4c3CCNC4)cn2c1	i
CC(C)CC(=O)Nc1nc2n(n1)C(c1ccc(F)cc1)C=C(c1ccc(Cl)cc1)N2 (stereo not drawn)	i
Cc1ccccc1-c1nc2nc(CNCc3ccccc3)cc(=O)n2[nH]1	+
CSc1nc(NCCCN2CCOCC2)c(C#N)c(-c2ccc(Cl)cc2)n1	i
CC(C)c1ccc2c(c1)-c1ccccc1S(=O)(=O)N2CC(=O)NCCCN1CCOCC1	i
COc1ccc(S(=O)(=O)NCc2nc3cccnc3n2Cc2ccccc2)cc1	i
CC(=O)Nc1ccc(S(=O)(=O)N2CCN(Cc3nc4cccnc4n3-c3ccccc3)CC2)cc1	i
CCc1nccc(CN2CCCn3nc(C(=O)OC)cc3C2)n1	i
Cc1cc2ccccc2n1CCNC(C)Cn1cncn1 (stereo not drawn)	i
CCn1ncnc1CN1CCC(CNC(C)=O)CC1	i
CCCc1cc(=O)n2[nH]c(CNc3ccc(C)c(C)c3)nc2n1	+
Clc1nc(-c2ccccc2CN2CCOCC2)ns1	i
CCOc1ccc(-c2nc(SCC(=O)Nc3cc(C)ccc3OC)n3[nH]c(=O)cc3n2)cc1	i
Cc1nc2nc(-c3ccccc3)nn2c(Sc2ccccc2NC(=O)c2c(F)cccc2F)c1C	i
COc1c(F)cccc1C(=O)NCc1noc(-c2ccco2)n1	i
O=C(c1cnccn1)N(Cc1ccccn1)CC1CCCO1 (stereo not drawn)	i
Cc1nc2nc(CN(C(=O)COc3ccccc3)c3ccccc3)nn2c(C)c1Cl	i
COc1cc(OC)cc(C(=O)Nc2ccccc2Sc2c(C)c(C)nc3nc(-c4ccccc4)nn23)c1	i
O=C(NCCNc1cccnc1)c1cc2ccccc2oc1=O	i
